Results filed as inconclusive are left out. The source made the active and inactive calls. The call rests on the fitted dose curve; in most records, active means well fitted inhibition curve with a large enough effect; inconclusive means small, poorly fitted or top-dose-only effect, or effect the other way; inactive means no such curve, though single readings can be large or run the other way.

The nature of this experiment: High Content Imaging Cell-Based qHTS for Inhibitors of the mTORC1 Signaling Pathway in MEF Cells (AID 2667).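 Further: Tsc2-/- p53-/- MEFs stably re-expressing wild-type Tsc2 exposed 24 h.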 The note with it: series mostly up to 38.3 µM. The text has this:
NIH Molecular Libraries Probe Production Centers Network [MLPCN]
NIH Chemical Genomics Center [NCGC]
Assay Submitter (PI): Blenis, John; Hoffman, Greg; Harvard University
NCGC Assay Overview: The mammalian target of rapamycin (mTOR) is an intracellular serine/threonine kinase Aberrant regulation of mTOR signaling plays a causative role in a number of human diseases, including cancer, benign tumors such as lymphangioleiomyomatosis (LAM) and Tuberous Sclerosis Complex (TSC), and metabolic diseases such as diabetes and obesity. This project aims to identify inhibitors of ribosomal protein S6 (rpS6) phosphorylation. The phosphorylation of rpS6 is a key event downstream of mTOR activation. The assay uses a phospho-specific antibody of phospho-rpS6 to detect inhibitors of mTOR activation. Mutations in the Tsc1 and Tsc2 genes are the underlying genetic lesions responsible for TSC, causing constitutive activation of the mTORC1 pathway and leading to profound effects on cell metabolism. Aberrant metabolism in cancer has recently received significant attention as a target to develop therapeutic agents in the treatment of cancer.1 As Tsc2-/- cells have lost the ability to respond to energy and growth factor deprivation, these cells are unable to properly down regulate cellular biosynthetic processes in response to metabolic stress, and are thus extremely sensitive to glucose deprivation-induced death.2 A central goal of this project is to explore the unique cell survival and metabolic properties of cells with Tsc1 or Tsc2 by screening for compounds that selectively target the Tsc2-/- MEFs by screening both Tsc2-/- and WT MEF cell lines. We hope to better understand these aspects of TSC physiology in order to exploit them for therapeutic benefit.
NCGC IN Cell Assay Protocol:
For quantitative high throughput analysis of mTORC1 signaling, we developed a cell-based assay for immuno-fluorescence based detection of rpS6 phosphorylation on the Acumen Explorer that will be used a platform for the primary small molecule screen. Mouse embryonic fibroblasts (MEFs) are cultured in 1536-well plates using DMEM + 10% FBS. Twenty-four hrs after plating, test compounds (solubilized in DMSO) are delivered and incubated with the cells for 24 hrs at 37 degree Celsius. Following the incubation, media with compound is aspirated and the cells are fixed in 4% paraformaldehyde (PFA) containing PBS + 0.2% TX-100. Next, PFA is aspirated, cells are washed two times with PBS plus 0.2% TX-100 and the cells are blocked for 1 hr at room temperature (blocking buffer: LiCOR Blocking Buffer plus 0.2% TX-100). This is followed by aspiration and staining with Alexa-488 conjugated-phospho-rpS6 Ser235/236 antibody for 2 hours at room temperature (Cell Signaling Technology # 4803, 1:50 dilution in blocking buffer). Cells are washed two times with PBS plus 0.2% TX-100, and stained with 10 uM propidium iodide (PI) for 20-25 minutes for cell number measurement (1:500 dilution of Hoescht staining is also added for IN Cell imaging). Active wells which are selected (based on Acumen results) are imaged on the IN Cell 1000 (GE Healthcare) using the D360/40X and HQ480/40X excitation filters for the Hoechst and Alexa-488 cytoplasmic stains, respectively. The fluorescence emission filters used were HQ460/40M and HQ535/50M for the Hoechst and Alexa-488 cytoplasmic stains, respectively. The normalized phospho-S6 staining is calculated as the ratio of […] for the single concentration rapamycin control ([…] nM) and DMSO columns. […] Inhibition of the pathway is defined based on the normalized phospho-S6 intensity in rapamycin treated cells. Each treatment is reported as the % positive cells in the well, where thresholds are defined by selecting wells with the highest and lowest signal and differentiating between the % non-active and % active populations. […]
(In general: In qHTS, concentration-response curves come from the screen itself.)
With `O=C1NC(=O)/C(=C/c2ccc3c(c2)OC(F)(F)O3)S1`, the molecule was classed as inactive. For the molecule `Brc1ccc([C@H]2CN3CCSC3=N2)cc1`, the outcome was inactive. The same measure for `Nc1ncnc2n[nH]c(Nc3ccc(F)cc3)c12`: “inactive”; for `Cc1nn(-c2ccccc2)c(C)c1/C=N/N1CCN(Cc2ccccc2)CC1`: “inactive”; for `COC(=O)C1=CO[C@@H](O)[C@@H]2C(CO)=CC[C@H]12`: “inactive”. For `Cn1cnc2c(NCc3ccccc3)nc(NCCO)nc21`, the result was inactive. On to `CN(C)c1cc2c(Nc3ccc4c(cnn4Cc4ccccc4)c3)ncnc2cn1`, for which the result was inactive.

As to `NC(N)=NCCCCN=C(N)N`, the molecule was classed as inactive. With `N[C@@H](Cn1ccc(=O)c(O)c1)C(=O)O`, the molecule was classed as inactive. On to `O=C1NC(c2cccc([N+](=O)[O-])c2)=CCN1c1ccccc1O`, for which the molecule was classed as inactive. Take `CCN(CC)CCNC(=O)c1ccc(NS(C)(=O)=O)cc1`: the outcome was inactive.

Regarding `COc1ccccc1N1CCN(CCN2C(=O)CC3(CCCC3)CC2=O)CC1`, the molecule was classed as inactive.

Consider `C[N+](C)(C)CCO`, for which the molecule was called inactive.

(Values after PubChem BioAssay (NCATS).)
